Measurements published in PubChem BioAssay (EPA / NIEHS).
“And” between values parts separate entries of the source, which are not always exact repeats. Equal entries are not always repeated. Inconclusive results are not listed. The source made the active and inactive calls. How the source made its calls, unless noted: active means hit-call score of the fitted dose curve at least 0.9, where 1 is the maximum; inconclusive means response in the unintended direction; inactive means score below 0.9.

Key:
[1] = read-out: xenobiotic metabolism (CYP1A2), CYP1A2 (gene 1544); experiment: CLD_CYP1A2_24hr: CellzDirect (CLD) Gene Expression Assay for xenobiotic metabolism (CYP1A2) at 24 hours (AID 2283683)
Procedure, shortened: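 CYP1A2 mRNA induction measured by quantitative nuclease protection (chemiluminescent) in human primary hepatocytes 24 h after multi-concentration chemical dosing with daily fresh solutions. DMSO (0.2%) baseline; positive-direction fitting; morphology-based cytotoxicity noted.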

[2] = read-out: ABC Transporter (ABCB1), ABCB1 (gene 5243); experiment: CLD_ABCB1_24hr: CellzDirect (CLD) Gene Expression Assay for ABC Transporter (ABCB1) at 24 hours (AID 2283684)
Procedure, shortened: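 ABCB1 mRNA induction versus 0.2% DMSO vehicle was read by qNPA chemiluminescence at 24 h. Cultured human hepatocytes from two donor preparations received daily fresh dosing, and phase-contrast cytotoxicity calls were annotated alongside the data.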

[3] = read-out: alkyl and aryl transferase (GSTA2), GSTA2 (gene 2939); experiment: CLD_GSTA2_24hr: CellzDirect (CLD) Gene Expression Assay for alkyl and aryl transferase (GSTA2) at 24 hours (AID 2283693)
Procedure, shortened: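 GSTA2 transcript levels were quantified by quantitative nuclease protection assay in primary human hepatocytes 24 h after daily dosing with fresh solutions at multiple concentrations; 0.2% DMSO vehicle as baseline, cytotoxicity flagged morphologically.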

[4] = read-out: sulfotransferase (SULT2A), SULT2A1 (gene 6822); experiment: CLD_SULT2A_24hr: CellzDirect (CLD) Gene Expression Assay for sulfotransferase (SULT2A) at 24 hours (AID 2283694)
Procedure, shortened: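 mRNA is measured by qNPA: probe hybridisation, S1 nuclease digestion, chemiluminescence, in lysates from human primary hepatocytes harvested 24 h after daily dosing. Vehicle was 0.2% DMSO. Phase-contrast microscopy flagged cytotoxicity (yes/no).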

[5] = read-out: Cytochrome P450 2B6 (Homo sapiens) (UniProt P20813); experiment: CLD_CYP2B6_48hr: CellzDirect (CLD) Gene Expression Assay for xenobiotic metabolism (CYP2B6) at 48 hours (AID 2283699);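 further: actives raise transcript level above DMSO so potency reflects induction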
Procedure, shortened: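 CYP2B6 transcript induction, read by quantitative nuclease protection (S1 digestion, chemiluminescent detection) 48 h after dosing, is fitted upward against 0.2% DMSO. Cultured human liver primary cells, two donor preparations, received fresh chemical daily over multiple concentrations.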

[6] = read-out: xenobiotic metabolism (CYP1A1), CYP1A1 (gene 1543); experiment: CLD_CYP1A1_48hr: CellzDirect (CLD) Gene Expression Assay for xenobiotic metabolism (CYP1A1) at 48 hours (AID 2283705)
Procedure, shortened: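 CYP1A1 transcript measured by quantitative nuclease protection (chemiluminescent) 48 h after two daily treatments of human hepatocyte cultures, versus 0.2% DMSO. Morphology-based cytotoxicity flags accompany data; two donor preparations used.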

[7] = read-out: alkyl and aryl transferase (GSTA2), GSTA2 (gene 2939); experiment: CLD_GSTA2_48hr: CellzDirect (CLD) Gene Expression Assay for alkyl and aryl transferase (GSTA2) at 48 hours (AID 2283708);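 further: active means mRNA induction above DMSO vehicle baseline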
Procedure, shortened: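 GSTA2 mRNA quantified by qNPA chemiluminescence in human primary hepatocyte lysates after 48 h of daily fresh chemical dosing. Increases fitted against 0.2% DMSO vehicle baseline; cytotoxicity from morphology annotated yes/no.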

[8] = read-out: glucuronosyltransferase (UGT1A1), UGT1A1 (gene 54658); experiment: CLD_UGT1A1_48hr: CellzDirect (CLD) Gene Expression Assay for glucuronosyltransferase (UGT1A1) at 48 hours (AID 2283709);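 further: actives increase expression relative to DMSO so potency refers to induction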
Procedure, shortened: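 Quantitative nuclease protection assay (chemiluminescent) for UGT1A1 mRNA at 48 h in human hepatocyte cultures from two donors, redosed daily with fresh solutions. Induction fitted relative to 0.2% DMSO; phase-contrast morphology annotated cytotoxicity.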

[9] = STM_H9_CystineISnorm_perc: Stemina devTOX quickPredict H9 human embryonic stem cell (hESC)-based Assay for Cystine (CYSS) Metabolite Biomarker, Normalized (AID 2283713; active means hit-call score of the fitted dose curve at least 0.9, where 1 is the maximum; inactive means score below 0.9)
Procedure, shortened: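 Cells are held undifferentiated and treated for 72h, receiving fresh medium with compound every 24h. Cystine secreted during the final day is quantified by UPLC-HRMS against a labeled spike-in, then expressed relative to the DMSO vehicle median.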

[10] = STM_H9_OrnCyssISnorm_ratio: Stemina devTOX quickPredict H9 human embryonic stem cell (hESC)-based Assay for Ornithine (ORN):Cystine (CYSS) Ratio (AID 2283714)
Procedure, shortened: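 UPLC-HRMS of spent media: ORN/CYSS ratio of internal-standard-normalized percentages, DMSO (0.1%) baseline. Pluripotent H9 hESCs, 72h exposure, daily re-dosing with fresh media; last 24h media collected.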

[11] = CEETOX_H295R_MTT_cell_viability: Viability Assessment in the CeeTox HT-H295R MTT Assay (AID 2283718; active means hit-call score of the fitted dose curve at least 0.9, where 1 is the maximum; inactive means score below 0.9)
Procedure, shortened: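 Human H295R adrenal cells, prestimulated 48 h with 10 uM forskolin, were exposed 48 h to chemicals in 0.1% DMSO. Viability was measured in the same wells by MTT (0.5 mg/ml, 4 h, 37 C), absorbance 570/650 nm, as percent of controls.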

[12] = Tanguay_ZF_120hpf_ActivityScore_legacy: (Legacy) Oregon State University Tanguay Lab 120 Hour Post-fertilization zebrafish Assay Score for Activity (AID 2283742);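 on AC50: dechorionated Tropical 5D wild-type zebrafish embryos held singly per well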
Procedure, shortened: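 Dechorionated 5D embryos, one per well, static exposure 6–120 hpf, 28C, sealed and dark; final DMSO 0.64% (vol/vol). Brightfield binary scoring of mortality plus 18 endpoints; gain-of-signal fit versus DMSO baseline.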

[13] = read-out: Glyceraldehyde-3-phosphate dehydrogenase (Homo sapiens) (UniProt P04406); experiment: CLD_GAPDH_24hr: CellzDirect (CLD) Gene Expression Assay for Baseline Control (Glyceraldehyde 3-phosphate dehydrogenase) at 24 hours (AID 2283692)
Procedure, shortened: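 GAPDH baseline-control readout: qNPA chemiluminescent mRNA signal in human primary hepatocytes harvested 24 h after daily dosing, normalised to 0.2% DMSO with positive fitting direction; cytotoxicity annotated by phase-contrast morphology.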

[14] = read-out: Cytochrome P450 3A4 (Homo sapiens) (UniProt P08684); experiment: CLD_CYP3A4_48hr: CellzDirect (CLD) Gene Expression Assay for xenobiotic metabolism (CYP3A4) at 48 hours (AID 2283698)
Procedure, shortened: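 CYP3A4 induction read by qNPA chemiluminescence after 48 h, with fresh dosing solutions on consecutive days, in cultured human hepatocytes (two donors). Vehicle 0.2% DMSO as baseline; microscopy-based cytotoxicity annotated yes/no alongside data.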

[15] = CLD_ACTIN_48hr: CellzDirect (CLD) Gene Expression Assay for Baseline Control (Actin) at 48 hours (AID 2283702)
Procedure, shortened: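 Background-control actin mRNA read by qNPA chemiluminescence at 48 h. Human hepatocyte cultures from two donors received fresh multi-concentration chemical doses daily for two days; 0.2% DMSO served as vehicle baseline.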

[16] = read-out: Glyceraldehyde-3-phosphate dehydrogenase (Homo sapiens) (UniProt P04406); experiment: CLD_GAPDH_48hr: CellzDirect (CLD) Gene Expression Assay for Baseline Control (Glyceraldehyde 3-phosphate dehydrogenase) at 48 hours (AID 2283706);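 further: active means higher GAPDH mRNA than DMSO vehicle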
Procedure, shortened: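 GAPDH baseline-control readout: qNPA chemiluminescent mRNA quantitation in human liver primary cells 48 h after daily dosing on two consecutive days, vehicle 0.2% DMSO; gain of signal fitted against DMSO, cytotoxicity flagged by phase-contrast morphology.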

[17] = read-out: organic anion transporter (SLCO1B1), SLCO1B1 (gene 10599); experiment: CLD_SLCO1B1_48hr: CellzDirect (CLD) Gene Expression Assay for organic anion transporter (SLCO1B1) at 48 hours (AID 2283707)
Procedure, shortened: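 SLCO1B1 transcript quantified by qNPA with chemiluminescent readout after 48 h of once-daily chemical exposure. Cultured human primary hepatocytes came from two donors, with 0.2% DMSO vehicle; positive-direction fitting against DMSO, cytotoxicity flagged by morphology.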

Sequence of Glyceraldehyde-3-phosphate dehydrogenase (Homo sapiens) (P04406 whole entry, looked up): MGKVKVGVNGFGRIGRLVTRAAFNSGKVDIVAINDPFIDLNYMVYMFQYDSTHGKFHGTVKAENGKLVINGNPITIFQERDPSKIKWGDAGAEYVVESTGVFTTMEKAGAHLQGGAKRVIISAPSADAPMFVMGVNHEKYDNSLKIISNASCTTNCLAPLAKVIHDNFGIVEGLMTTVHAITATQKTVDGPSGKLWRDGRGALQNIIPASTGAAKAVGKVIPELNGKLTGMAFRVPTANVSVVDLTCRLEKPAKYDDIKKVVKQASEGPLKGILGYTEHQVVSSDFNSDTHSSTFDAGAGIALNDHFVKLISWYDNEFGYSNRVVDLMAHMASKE
Sequence of Cytochrome P450 3A4 (Homo sapiens) (P08684 whole entry, looked up): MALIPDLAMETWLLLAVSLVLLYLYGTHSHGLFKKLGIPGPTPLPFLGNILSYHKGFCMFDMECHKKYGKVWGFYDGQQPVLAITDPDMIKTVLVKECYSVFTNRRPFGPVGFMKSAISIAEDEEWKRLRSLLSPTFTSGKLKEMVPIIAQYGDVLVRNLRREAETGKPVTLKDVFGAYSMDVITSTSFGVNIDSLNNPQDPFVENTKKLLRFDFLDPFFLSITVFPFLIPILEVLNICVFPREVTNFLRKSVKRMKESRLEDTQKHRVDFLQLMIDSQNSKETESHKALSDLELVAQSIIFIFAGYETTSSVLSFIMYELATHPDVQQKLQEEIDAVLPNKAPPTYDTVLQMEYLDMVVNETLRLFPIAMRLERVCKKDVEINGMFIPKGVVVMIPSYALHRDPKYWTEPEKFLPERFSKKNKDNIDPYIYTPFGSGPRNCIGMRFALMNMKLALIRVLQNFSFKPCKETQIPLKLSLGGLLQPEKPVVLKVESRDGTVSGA

With `CC(C)(C)C(O)C(Oc1ccc(Cl)cc1)n1cncn1` (stereo not given) the AC50 [1] was 2.95 µM (active), the outcome [2] was “inactive” and the outcome [3] was “inactive”. The outcome [4] was “inactive”, the AC50 [5] was 3.18 µM (active) and the AC50 [6] was 5.32 µM (active). For the same compound, the outcome [7] was “inactive”, the AC50 [8] was 2.43 µM (active) and the AC50 [9] was 20.4 µM (active). For the same compound, the AC50 [10] was 28.3 µM (active), the outcome [11] was “inactive” and the AC50 [12] was 26.3 µM (active) and 43 µM (active) and 47 µM (active).

In the case of `CNC(=O)Oc1ccccc1OC(C)C`, the outcome [1] is reported as “inactive”, the outcome [13] is reported as “inactive” and the AC50 [14] is reported as 3.99 µM (active). The AC50 [5] was 1.51 µM (active), the outcome [15] was “inactive” and the outcome [6] was “inactive”. For the same compound, the outcome [16] was “inactive”, the outcome [11] was “inactive” and the outcome [12] was “inactive”.

In the case of `CCN(CC)C(=O)SCc1ccc(Cl)cc1`, the outcome [1] is reported as “inactive”, the outcome [2] is reported as “inactive” and the outcome [3] is reported as “inactive”. For the same compound, the AC50 [14] was 20 µM (active), the AC50 [5] was 20 µM (active) and the outcome [15] was “inactive”. For the same compound, the outcome [6] was “inactive”, the outcome [7] was “inactive” and the outcome [11] was “inactive”. For the same compound, the outcome [12] was “inactive”.

With `CNC(=O)/C=C(\C)OP(=O)(OC)OC` the outcome [1] was “inactive”, the outcome [4] was “inactive” and the AC50 [14] was 1.9 µM (active). The outcome [5] was “inactive”, the outcome [15] was “inactive” and the outcome [6] was “inactive”. The outcome [16] was “inactive”, the outcome [17] was “inactive” and the outcome [7] was “inactive”. For the same compound, the outcome [11] was “inactive” and the outcome [12] was “inactive”.

In the case of `O=C(O)CCCOc1ccc(Cl)cc1Cl`, the outcome [1] is reported as “inactive”, the outcome [2] is reported as “inactive” and the outcome [4] is reported as “inactive”. For the same compound, the outcome [5] was “inactive”, the outcome [15] was “inactive” and the outcome [6] was “inactive”. The outcome [12] was “inactive”.

With `O=[N+]([O-])c1c(Cl)c(Cl)c(Cl)c(Cl)c1Cl` the outcome [1] was “inactive”, the outcome [2] was “inactive” and the outcome [3] was “inactive”. The AC50 [14] was 3.39 µM (active), the AC50 [5] was 1.9 µM (active) and the outcome [15] was “inactive”. The AC50 [6] was 3.97 µM (active), the outcome [17] was “inactive” and the outcome [7] was “inactive”. For the same compound, the outcome [8] was “inactive”, the outcome [11] was “inactive” and the outcome [12] was “inactive”.

In the case of `CCC(C)(C)C(=O)OC1=C(c2ccc(Cl)cc2Cl)C(=O)OC12CCCCC2`, the outcome [1] is reported as “inactive”, the outcome [2] is reported as “inactive” and the AC50 [14] is reported as 34.8 µM (active). The outcome [5] was “inactive”, the outcome [6] was “inactive” and the outcome [16] was “inactive”. The outcome [7] was “inactive”, the outcome [11] was “inactive” and the outcome [12] was “inactive”.
